# Test results as given in PubChem BioAssay (EPA / NIEHS).
# Records with an inconclusive call do not appear. Active and inactive are the calls of the source. Rule for the calls: active = hit-call score of the fitted dose curve at least 0.9, where 1 is the maximum; inconclusive = response in the unintended direction; inactive = score below 0.9.
# Assay: CLD_ACTIN_24hr: CellzDirect (CLD) Gene Expression Assay for Baseline Control (Actin) at 24 hours (AID 2283670)
# Description: CLD_24hr is a cell-based, multiplexed-readout assay that uses hepatocyte, a human liver primary cell, with measurements taken at 24 hours after chemical dosing in a 96-well plate.CLD_ACTIN_24hr is one of 16 assay component(s) measured or calculated from the CLD_24hr assay. It is designed to make measurements of mRNA induction, a form of inducible reporter, as detected with chemiluminescence signals by Quantitative Nuclease Protection Assay (qNPA) technology.Data from the assay component CLD_ACTIN_24hr was analyzed at the endpoint, CLD_ACTIN_24hr, in the positive analysis fitting direction relative to DMSO as the negative control and baseline of activity. Using a type of inducible reporter, gain-of-signal activity can be used to understand changes in the reporter gene as they relate to the gene ACTA1. Furthermore, this assay endpoint can be referred to as a secondary readout, because this assay has produced multiple assay endpoints where this one serves a background control function. To generalize the intended target to other relatable targets, this assay endpoint is annotated to the background measurement intended target family, where subfamily is baseline control.
# Human hepatocyte cultures were treated daily for two consecutive days with fresh dosing solutions containing appropriate concentrations of the 320 ToxCast chemicals (chemical identities were blinded to CellzDirect and other ToxCast collaborators), vehicle control (0.2% DMSO), and positive control inducers as summarized in Table 1. Due to the large number of treatment groups and chemicals examined, the ToxCast chemicals were divided into two groups (spanning two independent cultures of hepatocytes from separate donor preparations (Hu778: ToxCast plates 1 and 2; Hu776: ToxCast plates 3 and 4). Each preparation of human hepatocyte cultures was treated with respective vehicle control, medium only control, set of six positive controls/reference chemicals for the five hepatic receptor pathways, and a subset of eight of the ToxCast chemicals (indoxacarb, pyrithiobac-sodium, norflurazon, cyhalofop-butyl, methomyl, thiram, acetochlor, and propiconazole). These replicate data, coupled with internal replicates designed within the blinded ToxCast chemical library, provided additional data to evaluate interindividual differences between hepatocyte preparations and their potential impact on chemical profiles.Cell morphology and integrity were evaluated using phase-contrast microscopy as an indicator of hepatocyte cell health (Tyson & Green, 1987). Cultures for each treatment group (i.e., media, vehicle [0.2% DMSO], positive control inducers [multiple concentrations], and the ToxCast chemicals [multiple concentrations]) were observed and cell morphology was assessed relative to vehicle control cultures at each harvest time point (0, 6, 24, or 48 h). […] Images were evaluated at the conclusion of the study to assess changes in cell integrity and account for the effects of chemical exposure on uncharacteristic changes in concentration-dependent gene expression profiles. The results from these determinations of apparent cytotoxicity were annotated (yes/no) alongside the corresponding qNPA data for reference.At the conclusion of each treatment period, hepatocyte cultures (96-well) were washed with 1 volume of HBSS, lysed by addition of 25 ul ArrayPlate lysis buffer (HTG, Tucson, AZ), and 70 ul/well of Denaturation Oil, denatured by incubation at 95C for 10 min, and frozen at approximately -70C until analysis by nuclease protection assay (qNPA) (Roberts et al., 2007). For qNPA analysis, cell lysates were thawed at 50C for approximately 30 min, qNPA probes were added, and samples were incubated at 95C for 10 min to begin the detection process by denaturing the target RNA, dissociating the duplexes and secondary structure hybridization. At the conclusion of the hybridization period, S1 nuclease reagent was added to each sample to digest all nonprotected nucleotides at 50C for 60-90 min. […]
row,SMILES,outcome
1,O=P(O)(O)CCCl,inactive
2,Cn1c(-c2ccccc2)cc(-c2ccccc2)[n+]1C,inactive
3,COCc1cnc(C2=NC(C)(C(C)C)C(=O)N2)c(C(=O)O)c1 (stereo not drawn),inactive
4,Clc1cccc(C(Cl)(Cl)Cl)n1,inactive
5,CC(C)C1(C)N=C(c2ncccc2C(=O)O)NC1=O (stereo not drawn),inactive
6,CCSC(=O)N1CCCCCC1,inactive
7,Cc1c(COC(=O)[C@@H]2[C@H](/C=C(\Cl)C(F)(F)F)C2(C)C)cccc1-c1ccccc1,inactive
8,CCCN(CC)CC1COC2(CCC(C(C)(C)C)CC2)O1 (stereo not drawn),inactive
9,Clc1nc(Cl)nc(Nc2ccccc2Cl)n1,inactive
10,N#CN=C1SCCN1Cc1ccc(Cl)nc1,inactive
11,COc1ccc(-c2ccccc2)cc1NNC(=O)OC(C)C,inactive
12,O=C(O)c1c(Cl)ccc2cc(Cl)cnc12,inactive
13,O=C1C2CC=CCC2C(=O)N1SC(Cl)(Cl)Cl (stereo not drawn),inactive
14,Nc1c(Cl)c(F)nc(OCC(=O)O)c1Cl,inactive
15,CCOc1nc(C(Cl)(Cl)Cl)ns1,inactive
16,CSC(=O)c1c(C(F)F)nc(C(F)(F)F)c(C(=O)SC)c1CC(C)C,inactive
17,CO/N=C(/C1=NOCCO1)c1ccccc1Oc1ncnc(Oc2ccccc2Cl)c1F,inactive
18,CS(=O)(=O)c1ccc(C(=O)C2C(=O)CCCC2=O)c([N+](=O)[O-])c1,inactive
19,CC1(C)CON(Cc2ccccc2Cl)C1=O,inactive
20,Cc1cnc(C2=NC(C)(C(C)C)C(=O)N2)c(C(=O)O)c1 (stereo not drawn),inactive
21,CCCCC(O)(Cn1cncn1)c1ccc(Cl)cc1Cl (stereo not drawn),inactive
22,COP(=O)(OC)O/C(C)=C/C(=O)N(C)C,inactive
23,CC(C)N1C(=O)c2ccccc2NS1(=O)=O,inactive
